Our source for the Potency values is PubChem BioAssay AID1347048 (National Center for Advancing Translational Sciences (NCATS), 2019).

In all, about 76,000 compounds went through this assay and about 1,200 (1.6%) were called active. A call without a number means that no potency is given here. Inconclusive results (about 4%) are left out. This is one part of a sample in which actives are shown more often than they occur. Calls follow the shape of the full dose curve.
Potency is read from the fitted curve at half-maximal effect.

Atrial natriuretic peptide receptor 1 (Homo sapiens), sequence (P16066 whole entry, looked up): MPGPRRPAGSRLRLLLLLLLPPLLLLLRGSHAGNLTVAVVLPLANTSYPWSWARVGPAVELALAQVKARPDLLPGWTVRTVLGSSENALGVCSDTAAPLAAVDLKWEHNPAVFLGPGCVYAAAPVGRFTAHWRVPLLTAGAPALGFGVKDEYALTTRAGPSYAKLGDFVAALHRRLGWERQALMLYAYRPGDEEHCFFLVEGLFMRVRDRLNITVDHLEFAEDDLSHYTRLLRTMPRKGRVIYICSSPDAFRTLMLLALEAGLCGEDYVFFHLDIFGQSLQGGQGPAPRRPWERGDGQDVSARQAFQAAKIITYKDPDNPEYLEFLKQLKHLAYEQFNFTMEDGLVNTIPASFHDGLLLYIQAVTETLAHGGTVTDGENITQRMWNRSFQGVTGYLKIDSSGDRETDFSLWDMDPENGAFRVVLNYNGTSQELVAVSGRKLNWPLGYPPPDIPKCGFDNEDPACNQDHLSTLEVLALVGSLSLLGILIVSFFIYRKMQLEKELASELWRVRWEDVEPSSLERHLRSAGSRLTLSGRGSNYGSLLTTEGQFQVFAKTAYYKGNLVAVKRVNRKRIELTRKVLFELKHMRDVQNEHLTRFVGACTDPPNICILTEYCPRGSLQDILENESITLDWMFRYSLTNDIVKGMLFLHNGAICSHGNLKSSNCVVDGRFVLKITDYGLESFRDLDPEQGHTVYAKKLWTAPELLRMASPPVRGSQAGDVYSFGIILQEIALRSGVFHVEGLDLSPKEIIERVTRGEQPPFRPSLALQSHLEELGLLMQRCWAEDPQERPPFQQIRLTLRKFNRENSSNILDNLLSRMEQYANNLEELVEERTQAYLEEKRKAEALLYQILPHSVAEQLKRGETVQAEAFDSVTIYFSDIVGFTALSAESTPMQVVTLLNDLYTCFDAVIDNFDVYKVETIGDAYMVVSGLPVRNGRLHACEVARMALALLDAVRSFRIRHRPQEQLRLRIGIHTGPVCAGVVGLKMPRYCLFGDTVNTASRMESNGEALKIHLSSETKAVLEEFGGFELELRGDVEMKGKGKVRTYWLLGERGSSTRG

For the assay, the target named is Atrial natriuretic peptide receptor 1 (Homo sapiens) (UniProt P16066). Kind of assay: Natriuretic polypeptide receptor (hNpr1) antagonism - Primary qHTS. Also: nearly all actives have a fitted effect of over 60% in size. To be noted: HEK293 hNpr1 GloSensor cGMP, ANP-stimulated luminescence; series mostly up to 46.3 µM. In outline:
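Compound pre-incubated 30 min at room temperature on GloSensor-loaded HEK293 cells stably carrying hNpr1 and the pGS-40F cGMP biosensor. Stimulation uses hNppA at 0.1 nM final; luminescence is taken at baseline and 20 min post-agonist.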
For orientation: In qHTS, concentration-response curves come from the screen itself.
As to `O=C(C1CC1)N1CCCC(c2noc(COc3ccccc3F)n2)C1` (stereo unspecified), the Potency result was “inactive”.

Take `COc1ccc(-n2nc(C)c([C@H]3C=C[C@@H](OC(=O)Nc4cccc(F)c4)C3)c2C)cc1`: the Potency was 20 µM (active).

Turning to `COc1cccc(CN2CCN(Cc3ncccc3C)CC2)c1O`, the Potency entry was “inactive”.

With `CC(C)(Oc1nn(CC2CCOCC2)c2ccccc12)C(=O)NCc1ccccc1`, the Potency result was “inactive”.

With `COc1ccc(C2Cn3nnc(C(=O)N4CCN(C(=O)c5cccc(Cl)c5)CC4)c3CO2)cc1` (stereo unspecified), the Potency is 7.08 µM (active).

Take `CN(Cc1ccc(CCN)cc1)Cc1cccc(-n2cccn2)c1`: the Potency result is “inactive”.

Turning to `COc1ccc(-c2cc(CC3(NCc4cccc(OC)c4)COC3)no2)cc1`, the Potency entry is “inactive”.

Turning to `O=C(c1ccnc(-c2nnc3ccc(N4CCOCC4)nn23)c1)N1CCCCC1`, the Potency result is “inactive”.

Take `O=C(Nc1ccc2c(c1)CCC2)c1cc2c(s1)CN(C1CC1)C2`: the Potency was 11.2 µM (active).

Turning to `O=C(c1ccc2cc[nH]c2c1)N1CCC2(CC1)N=C(c1ccc(Cl)cc1)NO2`, the Potency was 11.2 µM (active).

Regarding `O=C(c1ccoc1)N1CCCC(c2nc(CCOCC3CCCC3)no2)C1` (stereo unspecified), the Potency entry is “inactive”.

Turning to `O=C(c1ccc(F)cc1F)N1CCN(c2cc(-c3ccc(Cl)cc3)[nH]n2)CC1`, the Potency was 14.1 µM (active).

`O=C(NC[C@H]1O[C@H](Cc2cc(-c3ccccc3)on2)CC[C@@H]1O)C1CCC1`: the Potency entry is “inactive”.

Take `COCC1CN(Cc2ccc(OC)c(OC)c2Cl)CC12CCNCC2` (stereo unspecified): the Potency entry is “inactive”.

Take `Cc1nn(-c2ccc(C(C)C)cc2)c(C)c1[C@@H]1C=C[C@@H](NC(=O)CC2(CC(=O)O)CCCC2)C1`: the Potency entry was “inactive”.

Turning to `CC(C)(CC(=O)O)CC(=O)N[C@H]1CO[C@H]2[C@@H]1OC[C@@H]2n1nnnc1-c1ccccc1`, the Potency entry was “inactive”.

As for `CC(=O)N1CCC(NC[C@H]2O[C@H](Cc3cc(-c4cccc(O)c4)on3)CC[C@@H]2O)CC1`, the Potency was 25.1 µM (active).

As for `COc1ccc(-c2cc(N3CCN(C(=O)c4ccncc4)CC3)n[nH]2)cc1`, the Potency entry is “inactive”.

On to `CCOc1ccccc1C(=O)NCc1nnc2cc(-c3nc(C)no3)ccn12`, for which the Potency entry is “inactive”.

As for `O=C(c1ccccc1)N1CCC(C(=O)N2CCC(Cc3nc(-c4ccc(F)cc4)no3)CC2)CC1`, the Potency is 11.2 µM (active).

Take `O=c1[nH]c(C2CCCN(Cc3ccccn3)C2)nn1-c1ccc(Cl)cc1` (stereo unspecified): the Potency is 5.01 µM (active).

On to `COCC(=O)N1CCCC(c2nc(-c3ccc(C)nn3)no2)C1` (stereo unspecified), for which the Potency entry was “inactive”.

With `COCCC(=O)N1CCC2(CC1)CC(C(=O)N1CCOCC1)N(C)C2` (stereo unspecified), the Potency entry was “inactive”.

In the case of `Cc1ccc(CC(=O)N2CCC(Cc3nc(-c4cnccn4)no3)CC2)cc1`, the Potency result is “inactive”.

Take `CCOc1cccc(-c2nnc(CCC(=O)NCCC(C)C)c(=O)[nH]2)c1`: the Potency entry is “inactive”.

For the compound `CC(=O)N1CCC(N2C[C@H](O)C[C@H]2C(=O)NC2CCCCC2)CC1`, the Potency result is “inactive”.

Take `c1ccc(Nc2cnc3ccc(-n4ccnc4)nn23)cc1`: the Potency entry is “inactive”.

For the compound `Cc1ccc(-c2ncc(C(=O)Nc3ccccc3C)c(-c3ccncc3)n2)cc1`, the Potency result was “inactive”.

Turning to `CN(C)c1cccc(-c2cnc(Nc3cnccn3)c3c2CCO3)c1`, the Potency result was “inactive”.

In the case of `COc1cccc(CC(=O)N2CCCC(c3nc(-c4cccnc4)no3)CCNC(=O)CC2)c1` (stereo unspecified), the Potency entry was “inactive”.

In the case of `O=C(Cc1ccc(F)cc1)NC1CCN(c2cc(-c3ccc(Cl)cc3)[nH]n2)CC1`, the Potency result was “inactive”.

Take `CCNc1cc(N2CCC(CCC(=O)Nc3ccc(C)cc3C)CC2)ncn1`: the Potency entry is “inactive”.

Consider `COc1ccc(C(=O)N2CCCC(Cc3nc(C4CCOCC4)no3)C2)cc1` (stereo unspecified), for which the Potency result is “inactive”.

As to `O=C(c1cccc(F)c1)N1CCCC(CN2CCOCC2)CC1` (stereo unspecified), the Potency result is “inactive”.

For the compound `CC(C)(C)CC(=O)N1CC[C@H](NC(=O)Nc2ccc(F)cc2F)[C@H]1C(=O)N[C@H](Cc1ccccc1)C(N)=O`, the Potency result is “inactive”.

Turning to `COc1ccc(CN2C(=O)CO[C@H]3CN(C(=O)C4CC4)C[C@H]32)cc1`, the Potency result is “inactive”.

With `O=C(c1ccc(Br)cc1)N1CCN(c2cc(-c3ccccc3)[nH]n2)CC1`, the Potency entry was “inactive”.

For `COc1ccc(C2Cn3nnc(C(=O)N4CCC(C(=O)NCc5ccc(C)cc5)CC4)c3CO2)cc1` (stereo unspecified), the Potency entry was “inactive”.

`CC1(C)C[C@H](NC(=O)c2ccc(C#N)cc2)[C@@]2(CCC(=O)NCCc3c[nH]c4ccccc34)CC[C@](C)(O)C[C@@H]12`: the Potency result was “inactive”.

In the case of `CC1Oc2ccc(NC(=O)c3ccc([N+](=O)[O-])cc3)cc2CN(Cc2ccccc2)C1=O` (stereo unspecified), the Potency entry was “inactive”.

Take `COc1cccc(CN2CCc3c(cc(C(=O)NCCN4CCCCC4)n3C)C2)c1`: the Potency result is “inactive”.

Turning to `COCC1CN(C2CCC2)CC12CCN(C(=O)CCc1ccccc1)CC2` (stereo unspecified), the Potency result was “inactive”.

In the case of `O=C(c1cccc(F)c1)N1CCC(CCOc2ccc(F)cc2)C1` (stereo unspecified), the Potency result is “inactive”.

In the case of `O=C(c1nc2ccccc2[nH]1)N1CCNc2cnc(Nc3ccc(-n4ccnc4)cc3)nc2C1`, the Potency result is “inactive”.

On to `O=C(c1cccc(O)c1)N1CCNc2cnc(Nc3cccc(F)c3)nc2C1`, for which the Potency is 22.4 µM (active).

`Cc1ccc(C2Cn3nnc(C(=O)N4CCN(C(=O)COc5cccc(C)c5)CC4)c3CO2)cc1` (stereo unspecified): the Potency entry was “inactive”.

With `COc1ccc(-c2noc([C@@H]3CCCN3C(=O)Cc3ccccc3Cl)n2)cc1`, the Potency entry was “inactive”.

`O=C1NCCOCCCN(C(=O)CC2CCCC2)[C@H]2CCC[C@@H]12`: the Potency entry is “inactive”.

`Cc1ccc2nc(C3CCCN(Cc4ccc(C#N)cc4)C3)[nH]c(=O)c2c1` (stereo unspecified): the Potency was 14.1 µM (active).

Take `CN(Cc1csc(-c2ccccc2)n1)c1cc(C2CC(O)C2)nc(N)n1` (stereo unspecified): the Potency was 2.51 µM (active).

Consider `Cc1cc(C)c(CNC(=O)c2nc(-c3cccc(CO)c3)cc3c2ccn3C)c(=O)[nH]1`, for which the Potency result was “inactive”.

On to `Cc1c(C(=O)N2CCCn3nc(C(C)O)cc3C2)sc2nc[nH]c(=O)c12` (stereo unspecified), for which the Potency result is “inactive”.

As to `O=c1[nH]c(C2CCCN(Cc3ccc(-c4ccsc4)cc3)C2)nc2ccc(F)cc12` (stereo unspecified), the Potency result was “inactive”.

Take `CCN(CC)C(=O)[C@@H]1CCC[C@@H](NC2CCC2)CN(C)C(=O)C1`: the Potency result was “inactive”.

For `COc1ncccc1Nc1cnc2ccc(N3CCOCC3)nn12`, the Potency entry is “inactive”.

Regarding `O=C(Cc1ccc(Cl)cc1)N1CCc2c(nc3cc[nH]n3c2=O)C1`, the Potency result is “inactive”.

For the compound `CCCC(C)C(=O)N1CCCN(C)c2ccccc21` (stereo unspecified), the Potency entry was “inactive”.

For `NC(=O)C1CCCN(CC(=O)Nc2nc3ccccc3[nH]2)C1` (stereo unspecified), the Potency entry was “inactive”.

Turning to `Cc1noc(C)c1C(=O)N1CCCC(CCc2ccc(F)cc2F)C1` (stereo unspecified), the Potency entry is “inactive”.

As to `O=C(c1ccccn1)N1CC(Oc2ccc(-c3noc(C4CC4)n3)cc2)C1`, the Potency is 14.1 µM (active).

For the compound `O=c1n(CC2CC2)nc2n1CCC(NS(=O)(=O)c1cccc(F)c1)CC2` (stereo unspecified), the Potency entry is “inactive”.

Consider `O=C(c1ccoc1)N1CCN(C(=O)c2nnn3c2COC(c2ccc(Cl)cc2)C3)CC1` (stereo unspecified), for which the Potency entry was “inactive”.

Turning to `COc1ccc(-c2noc(CC3CCN(C(=O)Cc4ccc(C)cc4)CC3)n2)cc1`, the Potency is 15.8 µM (active).

On to `Cc1cccc(CN2CCCCCCNC(=O)[C@@H]3CCC[C@@H]32)c1`, for which the Potency result was “inactive”.

`CCCNc1ccc2nnc(C)n2n1`: the Potency result was “inactive”.

As for `COc1ccc(-c2nc(C3CC(=O)N(c4ccc(F)c(Cl)c4)C3)no2)cc1OC` (stereo unspecified), the Potency result was “inactive”.

Consider `CN(C)c1ccc(C(=O)NCc2nnc3cc(-c4nc(C5CC5)no4)ccn23)cc1`, for which the Potency result was “inactive”.

Consider `COc1ccc(CNC(=O)CN2C(=O)NC3(CCC(C(C)(C)C)CC3)C2=O)cc1OC` (stereo unspecified), for which the Potency result was “inactive”.

For `Cc1ccccc1-n1nc(CC(N)=O)nc1-c1ccc(Cn2cnnn2)cc1`, the Potency result is “inactive”.

For `CN(C)c1ccc(C(=O)N2CCN(C(=O)c3nnn4c3COC(c3ccc(Cl)cc3)C4)CC2)cc1` (stereo unspecified), the Potency entry was “inactive”.

On to `O=C(Nc1ccc(C(F)(F)F)cc1)N[C@@H]1C[C@H](CO)[C@@H](O)[C@H]1O`, for which the Potency entry is “inactive”.

On to `O=c1[nH]c(C2CCN(Cc3ccc(F)cc3)CC2)nn1Cc1ccccc1`, for which the Potency result was “inactive”.

`COc1ccc2nc3n(c2c1)[C@@H](CNC1CCCCC1)COC3`: the Potency entry was “inactive”.

As for `COc1ccc(CC(=O)N2CCC[C@H]2c2nc(-c3ccccc3)no2)cc1`, the Potency result was “inactive”.

As to `CN1CCCCCC(O)c2cc(C(=O)NCc3ccc(F)cc3)ccc21` (stereo unspecified), the Potency result is “inactive”.

For the compound `COc1ccc(-c2noc([C@@H]3CCCN3C(=O)CCc3ccccc3)n2)cc1`, the Potency result was “inactive”.

Regarding `COc1cccc(C(=O)N2CCC(Cc3nc(-c4cnccn4)no3)CC2)c1`, the Potency result was “inactive”.

As to `CCn1c2c(c(=O)n1-c1ccccc1)CCN(C(=O)COc1ccccc1)C2`, the Potency result was “inactive”.

In the case of `CC(C)CN[C@H]1[C@H](O)[C@H](O)C[C@@H]1c1ccc(N2CCOCC2)nc1`, the Potency result was “inactive”.

`N#Cc1cccc(CN2CCC(C3=NC(O)c4cc(F)ccc4N3)CC2)c1` (stereo unspecified): the Potency was 8.91 µM (active).

Take `O=C(Nc1ccccc1)N1CCCCC1c1noc(COc2ccc(F)cc2)n1` (stereo unspecified): the Potency result was “inactive”.

`O=C(c1ccccc1)N1CCNc2cnc(Nc3cccc(C(F)(F)F)c3)nc2C1`: the Potency was 20 µM (active).

With `O=C(Nc1ccccc1)c1nc2c(o1)CCN(Cc1cccc(Cl)c1)CC2`, the Potency is 11.2 µM (active).

Regarding `COc1ccc(-c2cc(N3CCCN(C(=O)c4ccc(C)cc4)CC3)n[nH]2)cc1`, the Potency result is “inactive”.

`O=C(NCc1nnc2cc(-c3nc(C4CC4)no3)ccn12)c1ccc(F)cc1Cl`: the Potency was 7.08 µM (active).

With `COc1cccc(-c2noc(CC3CCN(C(=O)c4ccc(F)cc4)CC3)n2)c1`, the Potency is 5.62 µM (active).

Turning to `CC(C)c1cc(C2CCCN2CCC(=O)Nc2ccc(C(N)=O)cc2)no1` (stereo unspecified), the Potency result was “inactive”.

Regarding `Cc1ccc2c(c1)nc1n2[C@@H](CNC(=O)c2ccccc2)COC1`, the Potency result is “inactive”.

For the compound `O=C(C[C@@H]1CCNC[C@@H]1Cc1cc(CC2CCCCC2)on1)N1CCOCC1`, the Potency result was “inactive”.

Consider `CC1(C(=O)NCc2ccc3c(c2)OCO3)CCc2cnc(NCc3ccccc3)nc21` (stereo unspecified), for which the Potency was 35.5 µM (active).

As for `CC(C)c1noc(-c2cn(C3CCN(C(=O)COc4ccccc4)C3)nn2)n1` (stereo unspecified), the Potency result is “inactive”.

With `Cc1c[nH]c(CN2CCCC(CCc3ccc(F)cc3F)C2)c(C)c1=O` (stereo unspecified), the Potency is 2.51 µM (active).

Consider `CC(C)(O)CCc1ccc(C(=O)NCc2nc(-c3ncccn3)no2)cc1`, for which the Potency result was “inactive”.

Take `O=c1c2c(n(Cc3ccccc3)n1-c1ccccc1)CN(Cc1ccn[nH]1)CC2`: the Potency entry was “inactive”.

`O[C@H]1CC[C@@H](Cc2cc(-c3ccccc3)on2)O[C@@H]1CNCc1ccccc1`: the Potency entry is “inactive”.

For `c1ccc(-c2noc(-c3ccccc3OC3CCNC3)n2)cc1` (stereo unspecified), the Potency result is “inactive”.
